# Laboratory results taken from PubChem BioAssay AID1259318 (Sanford-Burnham Center for Chemical Genomics, 2017).
# Hit rate of the full screen: of about 370,000 compounds, about 3,000 (0.81%) were called active. The entries come from a sample that favours actives as a whole. A number with no mark means an inactive call.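 Rule for the calls: active = activity above about 14% (limit read from the data; passing the limit was not always enough); inactive = the rest.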
# Target: Nuclear receptor subfamily 1 group D member 1 (Homo sapiens) (UniProt P20393)
# Assay: Rev-erbα–DNA interaction modulation – biochemical, FITC-DNA, fluorescence polarization, uHTS, primary screen (AID 1259318);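 note: 0% = DMSO wells with 35 nM protein and 100% = DMSO wells with 750 nM protein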
# Conditions: Rev-erbα–FITC-DNA binding, 90 min, at 10 µM, stronger effect = higher value
# Nuclear receptor subfamily 1 group D member 1 (Homo sapiens), sequence (P20393 whole entry, looked up): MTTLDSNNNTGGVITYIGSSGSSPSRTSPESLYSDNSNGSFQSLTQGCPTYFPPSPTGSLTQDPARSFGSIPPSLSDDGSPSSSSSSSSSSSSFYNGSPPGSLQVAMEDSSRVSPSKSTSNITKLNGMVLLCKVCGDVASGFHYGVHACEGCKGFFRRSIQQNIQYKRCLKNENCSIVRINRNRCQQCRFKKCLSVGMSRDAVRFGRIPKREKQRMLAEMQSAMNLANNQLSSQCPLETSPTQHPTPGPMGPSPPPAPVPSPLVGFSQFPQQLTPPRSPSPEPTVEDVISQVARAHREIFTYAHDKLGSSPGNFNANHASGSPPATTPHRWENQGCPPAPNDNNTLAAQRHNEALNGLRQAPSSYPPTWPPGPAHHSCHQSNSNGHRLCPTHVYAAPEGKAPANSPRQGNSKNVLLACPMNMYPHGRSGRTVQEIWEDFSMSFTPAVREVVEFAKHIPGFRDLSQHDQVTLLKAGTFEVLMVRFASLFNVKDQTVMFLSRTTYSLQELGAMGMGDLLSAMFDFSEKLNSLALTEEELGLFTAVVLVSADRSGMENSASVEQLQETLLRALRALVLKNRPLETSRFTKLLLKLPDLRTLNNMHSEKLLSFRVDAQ
row,Compound,activity
1,CC(NC(=O)C(C)(C)C)C(c1cccs1)N1CCN(Cc2ccccc2)CC1 (stereo unspecified),-5.62%
2,Cc1ccc2c(cnn2C(=O)CCC(=O)NC2CCCC2)c1,8.51%
3,NC1=NC(c2ccc([N+](=O)[O-])cc2)N(c2ccc(F)cc2)C(N)=N1 (stereo unspecified),5.54%
4,COC(=O)Nc1nc2ccc(C(=O)C3CC3)cc2[nH]1,-10.6%
5,O=C(/C=C/c1ccc(Cl)cc1)Nc1ccc(Br)cn1,-0.31%
6,Cc1ccccc1NC(=O)C1CCN(c2ncccn2)CC1,4.79%
7,O=C(CSc1nc2ccccc2c(=O)n1CCCO)NC1CC1,4.03%
8,CCCn1c(SCC(=O)c2ccc3c(c2)OCCO3)nnc1C(C)C,-3.34%
9,CCOc1ccccc1N1CCN(C(=S)Nc2ccc(S(N)(=O)=O)cc2)CC1,-6.97%
10,CCC(C)NC(=O)C1c2ccccc2C(=O)N1Cc1ccccc1 (stereo unspecified),-2.38%
11,CCc1ccc(Nc2ncc3c(n2)CC(c2ccco2)CC3=O)cc1 (stereo unspecified),2.68%
12,O=C(OCc1ccccc1)c1ccc(O)cc1,-3.01%
13,Cc1ccc(CNCc2ccc3c(c2)OCO3)c(C)c1,-1.18%
14,Cc1ccc(-c2noc(CCC(=O)Nc3ccccc3N3CCN(C)CC3)n2)cc1,3.69%
15,Cc1cc(C#N)c(SCC(N)=O)nc1-c1ccc(F)cc1,-0.55%
16,COCCCNC(=O)CNC(=O)c1nn(-c2ccc(OC)cc2)c(=O)c2ccccc12,-5.1%
17,COC(=O)C[C@H]1C[C@@H]2c3cc(N(C)C)ccc3O[C@@H]2[C@H](CO)O1,7.34%
18,CC(C)N(C(=O)Cn1c(SCC(=O)N2CCN(c3ccccc3)CC2)nc2ccccc21)C(C)C,1.23%
19,CC(=O)NCc1ccc(S(=O)(=O)NC2CCN(Cc3ccccc3)CC2)cc1,-1.17%
20,COCCn1c(=NC(=O)c2ccccc2[N+](=O)[O-])sc2cc(S(C)(=O)=O)ccc21,3.08%
21,Cc1cc(C(F)(F)F)nc(SCC(=O)Nc2nccs2)n1,-6.74%
22,C#CCNc1nc(C(C)C)nc2c1nnn2Cc1ccccc1F,2.17%

row,Compound,activity
1,O=C(CCc1ccc(S(=O)(=O)N2CCOCC2)cc1)Nc1ccc2ccccc2c1,-2.19%
2,Cc1ccc(C(=O)Oc2coc(CSc3nnc(NC(=O)c4cccs4)s3)cc2=O)cc1C,12.7%
3,COc1ccc(-n2nc(C(=O)NCC(=O)Nc3cccc(C)n3)c3ccccc3c2=O)cc1,29.5% (active)
4,O=c1cc(Cl)c2ccccc2n1-c1ccccc1,-2.63%
5,O=C1CC2(CCCC2)Oc2ccc(Cl)cc21,1.88%
6,CCN(CC)CCCC(C)Nc1ccnc2cc(Cl)ccc12 (stereo unspecified),-0.22%
7,CCOC(=O)c1sc(NC(=O)CCN2CCOCC2)c(C(=O)OCC)c1C,30.6% (active)
8,Oc1ccc2ccc3cccc[n+]3c2c1,34.3% (active)
9,CC(C)CN(C(=O)c1cccc(S(=O)(=O)N2CCCCC2)c1)C1CCS(=O)(=O)C1 (stereo unspecified),5.44%
10,O=C(CSc1ccc(-c2ccc(F)cc2)nn1)Nc1ccc2c(c1)OCCO2,-5.86%
11,CC(=O)c1c(N)n(C)c(=O)n(C)c1=O,5.4%
12,O=C(c1cccc(Br)c1)N1CCN(C2=NS(=O)(=O)c3ccccc32)CC1,1%
13,CCC(C)NC(=O)c1cc(Cl)ccc1OC (stereo unspecified),-0.16%
14,CO/N=C(\C(=O)N[C@@H]1C(=O)N2C(C(=O)O)=CCS[C@H]12)c1csc(N)n1,-1.64%
15,O=C(CSc1ccccn1)N1CCN(S(=O)(=O)c2ccc(Cl)cc2)CC1,-4.04%
16,CCC1Nc2ncnc(N3CCN(c4ccccc4)CC3)c2N(Cc2ccc(Cl)cc2)C1=O (stereo unspecified),-0.29%
17,CCOC(=O)c1nnn(-c2nonc2OC)c1-c1ccccc1,-1.38%
18,CSc1ccc(Cl)c(C(=O)OCC(=O)N2CC(C)OC(C)C2)c1 (stereo unspecified),-1.82%
19,COc1ccc(CCC(C)N2CCc3ccccc3C2)cc1 (stereo unspecified),1.36%
20,CCCCN(C)Cc1c(C)[nH]c2ccc(Cl)cc2c1=O,3.27%
21,C/C(=N\NC(N)=S)c1ccncc1,0.98%
22,CCOC(=O)c1sc(=NC(=O)/C=C/c2cccs2)n(C)c1C,-0.21%

row,Compound,activity
1,c1ccc(CSc2ncnc3c2sc2nc(N4CCOCC4)c4c(c23)CCCC4)cc1,158% (active)
2,CC1=C(/C=C/C(C)=C/C=C/C(C)=C/C=C/C=C(C)/C=C/C=C(C)/C=C/C2=C(C)CCCC2(C)C)C(C)(C)CCC1,-1.26%
3,COc1ccc(S(=O)(=O)N(C)CC(=O)NCCCN2CCOCC2)cc1Cl,3.3%
4,CCCNC(=O)Nc1ccc2c(c1)C(=O)N(C)[C@H]1CC[C@H](CC(=O)NCC3CCCCC3)O[C@@H]1CO2,119% (active)
5,CCN(CC)C(=O)CS(=O)CC(=O)Nc1cc(OCCOC)c(Cl)cc1Cl (stereo unspecified),-6.56%
6,c1ccc2c(-c3nn4nnnc4c4ccccc34)cccc2c1,28.7% (active)
7,COc1ccc(-c2c(C#Cc3ccsc3)c3cc(-c4ccc(CN5CCOCC5)cc4)ccc3n2C)cc1,3.65%
8,COC(=O)c1ccc(NC(=O)c2cc(Cl)ccc2OC)cc1,46.1% (active)
9,COCC(=O)N[C@@H]1C[C@@H]2O[C@@H](CO)CC[C@@H]2O[C@@H]1CCc1ccc(-c2ccccc2)cc1,-1.13%
10,C/C(=N\NC(=O)c1cc2c(s1)CCC(C)C2)c1cccnc1 (stereo unspecified),-5.04%
11,Cn1c(=NC(=O)c2ccc3c(c2)OCCO3)sc2cc(S(C)(=O)=O)ccc21,22.9% (active)
12,COc1ccc(-c2c(C)cc3oc(=O)cc(-c4ccccc4)c3c2C)cc1C=O,18.5% (active)
13,CCOC(=O)CNc1nc2ccccc2n2c(C)nnc12,2.94%
14,C[C@@H](CN1C2=NC[C@@H](Cc3ccccc3)N2C[C@H]1Cc1ccc(O)cc1)NC(=O)CCC1CCCCC1,-3.34%
15,CN(C(=O)CSc1nnc(-c2ccc(C(C)(C)C)cc2)n1C)C1CCS(=O)(=O)C1 (stereo unspecified),-0.03%
16,CCCc1nnc(NC(=O)CCC(=O)NC2CC2)s1,-1.12%
17,CN(CCc1ccccn1)S(=O)(=O)c1ccc2c3c(cccc13)C(=O)N2,1.1%
18,C[n+]1ccc(/C=C/c2c[nH]c3ccccc23)cc1,169% (active)
19,Cc1csc(SCC(=O)Nc2sccc2C#N)n1,-1.85%
20,CCOC(=O)c1cc(-c2nnc(-c3cc(OC)c(OC)c(OC)c3)o2)c(C)nc1C,9.45%
21,COCCCNC(=O)Cn1cc(/C=C(\C#N)C(=O)N2CCN(c3ccccc3)CC2)c2ccccc21,1.28%
22,CCCn1c(O)c(CN2CCCC(C)C2)c(C)c(C#N)c1=O (stereo unspecified),8.88%

row,Compound,activity
1,CCCc1nnc(NC(=O)CCC(=O)N2CCN(S(=O)(=O)c3ccc(OC)cc3)CC2)s1,-2.83%
2,CC(Oc1ccccc1)C(=O)N[C@@H]1C(=O)N2[C@@H]1SC(C)(C)[C@@H]2C(=O)O (stereo partly specified),-0.45%
3,CCOC(=O)NC(=O)CSc1nnc(SCCC(=O)O)s1,0.79%
4,CC1(Oc2ccccc2-c2ccno2)CCN(Cc2ccc(-c3ccccc3)o2)C1 (stereo unspecified),-3.17%
5,Cc1cc(N/C=C\C(=O)c2ccc(Cl)c(Cl)c2)no1,24.8% (active)
6,C[C@@H]1CN([C@@H](C)CO)S(=O)(=O)c2ccc(C#Cc3cccc(F)c3)cc2O[C@H]1CN(C)S(=O)(=O)c1cn(C)cn1,4.67%
7,O=C(NCCCc1ccccc1)[C@H](Cc1ccccc1)NC1(C(=O)NCCc2c[nH]c3ccccc23)CCC1,1.61%
8,CC1(C)C2CC[C@]3(C)C(C(=O)C=C4[C@@H]5C[C@@](C)(C(=O)O)CC[C@]5(C)CC[C@]43C)[C@@]2(C)CC[C@@H]1O (stereo partly specified),-5.93%
9,CCOc1cccc(NC(=O)Cn2nc(-c3ccc4c(c3)OCCO4)ccc2=O)c1,52.4% (active)
10,Cc1c(-c2ccccc2)nc(N)c(C#N)c1-c1cccs1,29.3% (active)
11,COc1ccccc1CC1(C)C(=O)Nc2ccc(OC(F)(F)F)cc21 (stereo unspecified),51.9% (active)
12,CC1=CC[C@H](C(C)(C)O)CC1,1.53%
13,Cc1ccc(S(=O)(=O)N2[C@@H](Cc3ccccc3)CO[C@H]2CC(=O)OCc2ccccc2)cc1,-1.88%
14,Cc1ccc(-c2nc3c(C)cc(Br)cn3c2Cc2ccccc2)cc1,27% (active)
15,NCC[C@@H](O)C(=O)N[C@@H]1C[C@H](N)[C@@H](O[C@H]2O[C@H](CN)[C@@H](O)[C@H](O)[C@H]2O)[C@H](O)[C@H]1O[C@H]1O[C@H](CO)[C@@H](O)[C@H](N)[C@@H]1O,-0.91%
16,CCCCCCCCCOC1OC(CO)C(O)C(O)C1NC(C)=O (stereo unspecified),1.37%
17,C=CCNC(=S)/N=c1/ccccn1Cc1ccccc1,3.96%
18,CC(NC(=S)Nc1ccccc1)C(c1cccs1)N1CCOCC1 (stereo unspecified),4.26%
19,O=C(Nc1ccc(O)cc1)c1ccccc1O,3.46%
20,C=CCOC/C=C/C#CCN(CC=C)Cc1ccc(OC)cc1OC,6.98%
